# Rab9 prom act: activates the Rab9 promoter | Huh7 Rab9 promoter-luciferase reporter, luminescence, 24 h | Potency, µM (highest dose often 9.22 µM), without a hit: top-dose activation, negative = inhibition, usual class: activators | 320,000 tested, 2.8% active | AID 485297; also: % of control where 0% means no effect; nearly all actives have a fitted effect of over 60% in size
#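 Rab9 promoter-driven luciferase in stably transfected Huh7 cells; 1500 cells/well rested 2 h, exposed to compound in DMSO for 24 h at 37 °C, 5% CO2. Luminescence read 10 min after adding luciferase reagent at ambient temperature.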
# ELG1 DNA repair: blocks ELG1-dependent DNA repair in HEK293T cells. HEK293T ELG1-luciferase reporter, luminescence, 16 h; DNA damage induced by 5-fluorouridine. Potency, µM (highest dose often 46.1 µM), without a hit: at the highest dose activity change, negative = inhibition, actives largely listed as inhibitors. 330,000 tested, 2.3% active. AID 504467; also: % is scaled to controls: 0 for no effect and ±100 for the full control effect; nearly all actives have a fitted effect of over 55% in size
#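 Luminescence from the luciferase reporter, measured 30 min after ONE-Glo reagent at room temperature, was the read-out. Beforehand, 2,000 cells per well were exposed for 16 hr at 37 °C to 5-fluorouridine together with compound or vehicle.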
# FLuc counter: firefly luciferase modulation, counter-screen for miR-21 project; purified FLuc, Km substrates, luminescence inhibition; Potency, µM (highest dose often 57.5 µM), for the others: at the highest dose activity change, negative = inhibition, hits mostly inhibitors; 360,000 tested, 6.9% active;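 also: plate controls were vehicle for no effect and reference inhibitor for full effect; nearly all actives have a fitted effect of over 55% in size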
# Target sequence (P08659 whole entry, looked up): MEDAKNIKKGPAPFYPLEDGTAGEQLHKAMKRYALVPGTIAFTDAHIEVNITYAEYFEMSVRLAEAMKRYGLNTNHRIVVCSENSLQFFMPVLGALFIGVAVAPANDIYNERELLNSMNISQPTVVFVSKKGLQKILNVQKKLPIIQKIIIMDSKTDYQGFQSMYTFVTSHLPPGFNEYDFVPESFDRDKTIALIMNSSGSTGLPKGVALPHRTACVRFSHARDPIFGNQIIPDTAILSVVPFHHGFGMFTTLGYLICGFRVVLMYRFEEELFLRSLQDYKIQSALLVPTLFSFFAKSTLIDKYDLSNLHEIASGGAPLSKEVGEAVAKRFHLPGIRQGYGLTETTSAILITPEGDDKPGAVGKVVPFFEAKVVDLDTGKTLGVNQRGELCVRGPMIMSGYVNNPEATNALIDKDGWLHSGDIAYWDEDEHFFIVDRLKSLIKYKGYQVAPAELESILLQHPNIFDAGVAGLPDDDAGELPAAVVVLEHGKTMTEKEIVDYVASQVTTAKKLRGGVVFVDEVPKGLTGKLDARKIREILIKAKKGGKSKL
#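 Purified P. pyralis luciferase (10nM final) with 10uM D-luciferin and 10uM ATP (Km levels) in 50mM Tris acetate pH 7.5, 10mM Mg acetate, 0.01% Tween-20, 0.05% BSA; qHTS 6-point titration, ~60 µM downward; luminescence read.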
# NPC1 promoter act: activators of NPC1 promoter. Huh7 NPC1 promoter luciferase reporter, 24 h. 320,000 tested, 2.4% active. AID 485313. Potency, µM (highest dose often 9.22 µM), without a hit: top-dose activation, most hits filed as activators; also: % of control where 0% means no effect; nearly all actives have a fitted effect of over 60% in size
#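 In 1536-well qHTS, Huh7 cells harboring an NPC1 promoter–luciferase construct received compound for 24 h; activation was quantified by luminescence following luciferase reagent addition.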
# SMN2 splice up: SMN2 splice variant enhancement. HEK293 SMN2-luciferase splicing reporter, luminescence, 30-36 h. Potency, µM (series often up to 46.1 µM), for the others: at the highest dose activity change, positive = activation, usual class: activators. 210,000 tested, 2.8% active. AID 1458; also: % of control where 0% means no effect; nearly all actives have a fitted effect of over 55% in size
#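 HEK293 cells carry an SMN2 […]–luciferase reporter in which exon 7 inclusion puts luciferase in frame. Cells were plated 10-12 h before compound addition, then incubated 30-36 h at 37C. ONE-Glo luminescence was read; sodium butyrate at 4.5 mM final served as control.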
# ELG1 genotoxic: induces genotoxicity in HEK293T cells with luciferase-tagged ELG1; HEK293T ELG1-luciferase reporter, luminescence, 16 h; Potency, µM (series often up to 46 µM), for the others: top-dose activity change, positive = activation, most hits filed as activators; 330,000 tested, 1.3% active; AID 504466; also: % of control where 0% means no effect; nearly all actives have a fitted effect of over 60% in size
#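 HEK293T cells expressing luciferase-tagged ELG1 were exposed to compound or DMSO vehicle for 16 hr at 37 °C and 5% CO2. Luciferase activity was then measured with ONE-Glo after 30 min at room temperature.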
# Active calls of the source: *; ? = inconclusive; . = no result given; [ ] = remark or other dose. Sampled rows, rich in hits. Any-hit rate of the full collection: about 9.2%. Calls follow the shape of the dose curve; as a rule, active = well fitted curve in the direction sought with a large enough effect; inconclusive = small, poorly fitted or top-dose-only effect, or another doubt; inactive = no such curve, though single readings can be large; an effect the other way counts as inactive or inconclusive. Potency is read from the fitted curve at half-maximal effect.
SMILES,Rab9 prom act,ELG1 DNA repair,FLuc counter,NPC1 promoter act,SMN2 splice up,ELG1 genotoxic
CCOC(=O)c1sc(NC(=O)CNCc2cccnc2)c(C(=O)OCC)c1C,0%,-6%,-2%,-4%,-7%,-10%
CCN1CCN(c2ccc(N=Cc3ccccc3O)cc2)CC1,1%,-14%,21µM*,2%,-1%,-1%
O=C(Nc1ccc(Br)c(C(F)(F)F)c1)c1ccccc1,-1%,?,19µM*,-4%,-13%,2%
CCCCNc1c(-c2cccc(-c3cc(C(C)=O)cs3)c2)nc2cc(C)ccn12,5%,?,6µM*,13%,.,-11%
NS(=O)(=O)c1ccc(NC(=O)CSc2cn[nH]n2)cc1,-3%,7%,0%,-4%,.,-3%
COc1cc(/C=C2/C(C)=C(C#N)c3nc(N)c(C#N)c(C)c32)ccc1OCC(=O)O,-6%,-17%,-11%,-6%,?,-8%
COc1ccc(/C=C2\Oc3cc(OCC(=O)N4CCC[C@H]4C(=O)O)ccc3C2=O)c(OC)c1,-2%,26%,12µM*,0%,.,-2%
Cc1ccc(S(=O)(=O)N2CCOCC2)cc1NC(=O)COC(=O)CNC(=O)c1ccc(Oc2ccccc2)cc1,-4%,2%,1.9µM*,0%,-14%,1%
COc1ccc(N/C=C\C(=O)c2ccc(C)cc2)cc1OC,3.5µM*,?,5.4µM*,?,19%,?
CCc1ccc(OCC(=O)Nc2ccncc2)c(Br)c1,0%,?,3.4µM*,1%,.,?
CCOC(=O)Cn1nc(-c2ccc(F)cc2)oc1=O,-10%,?,-16%,-1%,-7%,2%
O=C(COc1ccccc1)Nc1cccc(-c2nc3ccccc3[nH]2)c1,-1%,?,17µM*,-1%,?,-2%
COc1ccc(-c2noc(-c3ccccc3C(=O)NCC3CCCO3)n2)cc1 (stereo unspecified),-1%,?,9.5µM*,1%,.,-9%
CCOc1ccc(-c2cc(C(=O)N3CCN(c4cccc(C)c4)C(C)C3)c3ccccc3n2)cc1 (stereo unspecified),.,.,2.4µM*,.,.,.
COc1ccc(OC)c(NC(=S)N2c3ccccc3CC2C)c1 (stereo unspecified),-4%,18µM*,-19%,-3%,.,-10%
Cc1[nH]c2ccccc2c1/C=N/Nc1ccccn1,14%,2%,24µM*,-7%,2%,0%
CCC(C)(C)NC(=O)c1ccc(S(=O)(=O)N(C)c2ccccc2OC)cc1,.,.,0%,.,-15%,.
COc1ccc(OCc2n[nH]c(=S)n2-c2ccc(C)cc2)cc1,-3%,-2%,-16%,-6%,-21%,3%
Cc1ccc(NC(=O)Cn2cccc2)c(Br)c1,15%,?,-7%,1%,14%,8%
CC(C)N(Cc1nccn1C)C(=O)c1cc(COc2ccc(F)cc2Cl)on1,13%,-1%,3%,-3%,.,-4%
CCOc1ccc(-n2nc3ccc(NC(=O)CC)cc3n2)cc1,?,?,2.7µM*,?,.,17%
COc1ccc(C(=O)c2ccc(N(C)C)cc2)c(OC)c1,-20%,?,-17%,-30%,5%,0%
Oc1ccccc1/C=N/Nc1cccc2cccnc12,13%,?,1.5µM*,?,?,?
CCCC/C=C/C(NC(=O)c1cccs1)c1ccccc1 (stereo unspecified),.,.,.,.,-42%,.
CCOc1ccc(CNC(=O)Cn2c(=O)c3cccn3c3cccnc32)cc1,.,.,1%,.,.,.
SMILES,Rab9 prom act,ELG1 DNA repair,FLuc counter,NPC1 promoter act,SMN2 splice up,ELG1 genotoxic
Clc1ccc(OCc2nc(-c3ccncc3)no2)c(Br)c1,0.71µM*,?,2.1µM*,1.3µM*,3.2µM*,?
COc1ccc(-n2nc(C(=O)NCC(=O)NC(C)C)c3ccccc3c2=O)cc1Cl,3%,?,-3%,-2%,.,-6%
O=S(=O)(c1ccc(Br)cc1)N1CCCc2ccccc21,6%,-17%,2%,-4%,.,2%
COc1ccc2nc(-c3ccccc3)cc(C(=O)N3CCC3)c2c1,1%,-27%,?,-1%,.,-4%
CCCn1c(SCC(=O)Nc2nc(C)c(C(=O)OC)s2)nnc1C(C)C,-3%,-12%,-1%,-1%,-9%,0%
O=C1C2C3C=CC(C4CC34)C2C(=O)N1/N=C/c1c[nH]c2ccccc12 (stereo unspecified),2µM*,?,1.9µM*,4µM*,.,17%
COc1ccc(-c2csc(NC(=O)c3c(OC)cccc3OC)n2)cc1,0%,1%,0%,-2%,.,2%
CC(C)c1ccc(CN(C(=O)c2cccs2)C2CCS(=O)(=O)C2)cc1 (stereo unspecified),2%,8%,0%,-8%,.,2%
COc1ccc(-c2nc3ccc(N4CCN(C)CC4)cc3c(=O)[nH]2)cc1,28%,9%,15µM*,22%,49%,?
S=C(NCCc1ccccc1)NCc1cccc(Cl)c1,6%,12%,-14%,17%,.,3%
O=C(CN1C(=O)S/C(=C/c2ccccn2)C1=O)N1CCOCC1,3%,?,-2%,1%,.,4%
CCOC(=O)Cn1nnc(-c2cccc(OC)c2)n1,5%,20%,11µM*,-1%,-6%,6%
CCC(C(=O)Nc1ccccc1OC)n1nc(C)c2sc3ccccc3c2c1=O (stereo unspecified),.,.,5%,.,.,.
O=C(Nc1ccccc1)C1CCCCC1,-2%,13%,-1%,-1%,.,0%
C[N+](C)([O-])CCC=C1c2ccccc2CCc2ccccc21,.,.,.,.,-9%[9.22 µM],.
O=C(Nc1ccc(Cl)c(Cl)c1)N1CC=CCC1,3.5µM*,?,12µM*,2.5µM*,?,?
O=C(Nc1ccc(F)c(Cl)c1)C1CCN(c2ncccn2)CC1,.,.,-13%,.,-1%,.
COc1ccccc1-c1noc(-c2ccco2)n1,3.2µM*,?,11µM*,3.5µM*,13µM*,6.5µM*
NCC[C@H](N)C(=O)O,.,.,.,.,-6%[9.22 µM],.
C/C(=N\Nc1nccnc1Cl)c1ccc(Br)cc1,17%,28%,?,?,.,7%
CCOC(=O)N/N=C\c1ccc([N+](=O)[O-])s1,19%,21µM*,-9%,3%,-33%,-15%
